Compound activity deposited in PubChem by Broad Institute.
DENV2 CPE rescue – DENV2-induced cell death inhibition; CPE inhibition, % at 9.99 µM; AID 651640; 350,000 compounds, 1.7% hits; DENV2-infected cells, cytopathic effect rescue, plate reader; in the data active = CPE inhibition above about 20%, passing the limit was not always enough; inconclusive = no clear call, values can overlap the other calls; tested in BHK-21 cells;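 also: 0% = median of neutral control wells and 100% = median of positive control wells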
dFosB activator – mouse delta FosB homodimer activation; P13346; 340,000 compounds, 0.99% hits; purified delta FosB, TAMRA-CDK5 oligo fluorescence polarization; percent of positive-control signal above neutral wells; activation, % at 25 µM; AID 493131;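 active = mean activation above about 17%, with every replicate also reaching it, limit read from the data, passing the limit was not always enough; inconclusive = only one of the two conditions met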
Target sequence (P13346 whole entry, looked up): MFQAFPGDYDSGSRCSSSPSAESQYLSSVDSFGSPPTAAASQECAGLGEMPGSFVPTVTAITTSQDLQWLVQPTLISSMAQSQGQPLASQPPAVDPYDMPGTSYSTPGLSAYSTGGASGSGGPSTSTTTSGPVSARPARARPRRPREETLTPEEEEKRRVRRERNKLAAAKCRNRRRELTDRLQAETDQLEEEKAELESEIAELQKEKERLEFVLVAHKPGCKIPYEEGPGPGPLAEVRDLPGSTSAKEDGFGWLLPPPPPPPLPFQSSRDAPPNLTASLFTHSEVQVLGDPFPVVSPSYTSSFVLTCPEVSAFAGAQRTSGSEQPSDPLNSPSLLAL
RAD52 anneal inh – inhibitors of human RAD52 DNA annealing. inhibition, % at 18.7 µM. P43351. recombinant RAD52 DNA annealing, FRET fluorescence. 360,000 compounds, 0.46% hits;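 active = every replicate showing at least 50% inhibition; inconclusive = mean inhibition at least 50% but not in every replicate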
RAD54 inh – inhibitors of human RAD54 branch migration; 360,000 compounds, 0.14% hits; inhibition, % at 10.4 µM; RAD54 Holliday junction branch migration, FAM/BHQ fluorescence; Q92698;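 active = mean normalized replicate activity at least 40 and at least half of replicates scoring 40 or more; inconclusive = only one of the two criteria met; inactive = mean below 40 and under half of replicates reaching 40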;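 also: 0% = median of neutral control wells and 100% = median of positive control wells; inhibitors cause a drop in the FAM fluorescence signal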
GSIS activator – GLuc luminescence reporter in INS-1E cells, primary screen for activators of glucose-dependent secretion of insulin; INS-1E GLuc reporter insulin secretion, 2-3 h; activation, % at 16.6 µM; 370,000 compounds, 0.61% hits;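 active = lowest replicate activation of at least 40%, so every replicate reaches that level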;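 also: 0% = median of neutral control wells and 100% = median of IBMX positive control wells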
AF4-AF9 inh – inhibitors of human MLL-AF4/AF9 interaction; AlphaScreen, biotin-AF4 peptide binding to FLAG-AF9; inhibition, % at 10 µM; 350,000 compounds, 0.47% hits;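 active = every replicate reaching a set inhibition limit, whatever the replicate mean, cut at about 25% in these data; inconclusive = mean inhibition reaches that limit but some replicates miss it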;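 also: 0% = plate neutral control median and 100% = total signal loss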
RAD52 DNA ctr – DNA binding artifact in RAD52 counter-screen. Salmon sperm DNA/acridine orange FP displacement. 1,000 compounds, 8% hits. AC50, µM. shares compounds with RAD52 anneal inh;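 active = fitted half-maximal concentration for signal loss at or below twice the highest dose tested, in every separate run, actives reach about 64 µM in these data; inconclusive = runs disagree, or flat partial signal loss, or poor fit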
* = called active by the depositor. The list is not random: actives were taken first. Their share in the collection is about 3.1%.

How did COc1cc(-c2cnc3c(NC=O)cc(-c4ccc(N5CCN(C)CC5)cc4)cn23)cc(OC)c1OC do in these assays?
DENV2 CPE rescue: 6; RAD52 anneal inh: 70*; RAD54 inh: 22; GSIS activator: 0; AF4-AF9 inh: 18; RAD52 DNA ctr: inactive

What do the screens show for `CN1C[C@@H]2[C@H](c3ccccc31)[C@@H](CO)N2C(=O)Nc1ccc(F)cc1`?
DENV2 CPE rescue: inconclusive; RAD52 anneal inh: -3; RAD54 inh: -3; GSIS activator: -7; AF4-AF9 inh: 1

Results for C/C(N)=C(/C#N)C(=O)CSc1nc2ccccc2c(=O)n1Cc1ccc(F)cc1 ?
DENV2 CPE rescue: -2; dFosB activator: -9; RAD52 anneal inh: -12; RAD54 inh: -10; GSIS activator: 9; AF4-AF9 inh: -15

What do the screens show for `O=C(Nc1ccccc1)N[C@H]1CC[C@@H](CCn2cc(C3(O)CCCC3)nn2)O[C@H]1CO`?
DENV2 CPE rescue: -1; RAD52 anneal inh: -3; RAD54 inh: -5; GSIS activator: 11; AF4-AF9 inh: 0

What do the screens show for `Cc1cc2ccccn2c1C(=S)NC(=O)c1ccccc1`?
DENV2 CPE rescue: -4; dFosB activator: 5; RAD52 anneal inh: -3; RAD54 inh: -5; AF4-AF9 inh: 8

How did C[n+]1ccc(/C=C/c2ccccc2O)c2ccccc21 do in these assays?
DENV2 CPE rescue: 10; dFosB activator: -4; RAD52 anneal inh: 54*; GSIS activator: 2; AF4-AF9 inh: 14; RAD52 DNA ctr: 46µM*

What do the screens show for `CCCNC(=O)N1CC2(CCN(C(=O)COC)CC2)c2c(n(C)c3cc(OC)ccc23)[C@H]1CO`?
GSIS activator: -2

How did CCc1cc(C(=O)Nc2cc(S(=O)(=O)N(CC)CC)ccc2N2CCN(C)CC2)sc1C do in these assays?
DENV2 CPE rescue: 0; dFosB activator: -11; RAD52 anneal inh: 89*; RAD54 inh: -1; GSIS activator: -11; AF4-AF9 inh: -4; RAD52 DNA ctr: inactive

Results for CCN(CC)CCCNC(=O)c1csc(Nc2cccc3ccccc23)n1 ?
DENV2 CPE rescue: 3; dFosB activator: -1; RAD52 anneal inh: 92*; RAD54 inh: 23; GSIS activator: 0; AF4-AF9 inh: 17; RAD52 DNA ctr: inactive

What do the screens show for `N#Cc1ccccc1Cn1c(=O)n(CCCC(=O)NCc2ccc3c(c2)OCO3)c(=O)c2ccccc21`?
dFosB activator: 1; GSIS activator: 7

How did COc1ccccc1-c1cn(CC[C@@H]2CC[C@H](NC(=O)CCN3CCCCC3)[C@@H](CO)O2)nn1 do in these assays?
DENV2 CPE rescue: inconclusive; RAD52 anneal inh: -1; RAD54 inh: 6; GSIS activator: -5; AF4-AF9 inh: 1

Results for Cc1nc(Nc2nc(-c3ccccc3)cc(=O)[nH]2)nc2ccccc12 ?
dFosB activator: -34; RAD52 anneal inh: 95*; RAD54 inh: 13; GSIS activator: -3; RAD52 DNA ctr: inactive

What do the screens show for `COc1ccccc1-c1cnc2c(c1)C(=O)N([C@@H](C)CO)C[C@@H](C)[C@@H](CN(C)C(C)=O)O2`?
DENV2 CPE rescue: inconclusive; RAD52 anneal inh: -13; RAD54 inh: 3; GSIS activator: -3; AF4-AF9 inh: 0

How did CCn1nnc(NC(=O)c2cccnc2Cl)n1 do in these assays?
dFosB activator: 2; RAD54 inh: 0

How did CN(C)CCNC(=O)c1cccc2nc3c(ccc4ccccc43)nc12 do in these assays?
DENV2 CPE rescue: 1; dFosB activator: 73*; RAD52 anneal inh: 95*; GSIS activator: -8; AF4-AF9 inh: inconclusive; RAD52 DNA ctr: 14µM*

What do the screens show for `CCNC(=O)Nc1ccc2c(c1)C(=O)N(C)[C@H]1CC[C@H](CC(=O)Nc3ccccc3Cl)O[C@@H]1CO2`?
DENV2 CPE rescue: inconclusive; RAD52 anneal inh: 11; RAD54 inh: -11; GSIS activator: 7; AF4-AF9 inh: -16

What do the screens show for `COc1cc2c(cc1O)CC[n+]1cc3c(OC)c(OC)ccc3cc1-2`?
DENV2 CPE rescue: 11; dFosB activator: 14; RAD52 anneal inh: 81*; RAD54 inh: 76*; GSIS activator: -11; AF4-AF9 inh: -7; RAD52 DNA ctr: inactive

How did c1cncc(-c2nc(NCCCN3CCOCC3)c3c4c(sc3n2)CCC4)c1 do in these assays?
dFosB activator: -8; RAD52 anneal inh: 62*; GSIS activator: 11; AF4-AF9 inh: 4; RAD52 DNA ctr: inactive

Results for CC(C(=O)c1ccc(-c2ccccc2)cc1)[n+]1cccc(NC(=O)c2ccccc2)c1 (stereo not drawn) ?
DENV2 CPE rescue: 0; dFosB activator: 2; RAD52 anneal inh: 58*; RAD54 inh: inconclusive; GSIS activator: -13; AF4-AF9 inh: inconclusive; RAD52 DNA ctr: inactive

How did CC(=O)c1ccc(Nc2nc(C(N)Cc3ccc(Cl)cc3)cs2)cc1 (stereo not drawn) do in these assays?
DENV2 CPE rescue: -1; RAD52 anneal inh: -155; RAD54 inh: 7; AF4-AF9 inh: 4

Results for CC(C)C(=O)Nc1ccc(C(=O)N/N=C/c2cc(Br)cc(Br)c2O)cc1 ?
DENV2 CPE rescue: 2; dFosB activator: 13; RAD52 anneal inh: -4; GSIS activator: -6; AF4-AF9 inh: 1

What do the screens show for `COc1ccc(Cc2nnc(NC(=O)Nc3cccc(OC)c3)s2)cc1`?
DENV2 CPE rescue: 11; dFosB activator: 4; RAD52 anneal inh: -11; RAD54 inh: -7; GSIS activator: 16; AF4-AF9 inh: -11

Results for O=C1CC(NS(=O)(=O)c2cccs2)CN1c1ccccc1 (stereo not drawn) ?
DENV2 CPE rescue: 5; dFosB activator: -12; RAD52 anneal inh: 0; RAD54 inh: 8; GSIS activator: 1; AF4-AF9 inh: -9

How did C#CCOCCOCCOCCNc1nc(N2CCN(C(=O)[C@H](CCCCN)n3cc(CN)nn3)CC2)nc(N2CCN(C(=O)[C@H](CCC(=O)O)n3cc([C@@H](N)CCCCN)nn3)CC2)n1 do in these assays?
DENV2 CPE rescue: 14; dFosB activator: 9; RAD52 anneal inh: 61*; RAD54 inh: -18; GSIS activator: 16; AF4-AF9 inh: 74*; RAD52 DNA ctr: inactive

What do the screens show for `O=C(Nc1ccc(N2CCCC2)cc1)c1cccc(-c2cc3ccccc3oc2=O)c1`?
DENV2 CPE rescue: 0; dFosB activator: 17*; RAD52 anneal inh: 58*; RAD54 inh: 2; GSIS activator: 1; AF4-AF9 inh: 14; RAD52 DNA ctr: inactive
